Test results as given in PubChem BioAssay (NCI).
About 79,000 compounds went through this panel and 15% of them were active in at least one assay; those are over-represented in the sample as a whole. A number with no mark means an inactive call. Activity calls are given as the source filed them. No stated cut-off is given here; in the data, active means growth inhibition above about 70%; inactive means the rest.

Legend:
[1] = NCI Yeast Anticancer Drug Screen. Data for the rad50 strain (AID 155);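 further: 0% = growth of vehicle-only cultures of the same strain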; conditions: S. cerevisiae rad50 strain growth inhibition, stronger effect = higher value
Summary of the method: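 DNA repair mutant yeast, compound exposure, growth read-out; inhibition is taken relative to vehicle.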

[2] = NCI Yeast Anticancer Drug Screen. Data for the mec2-1 strain (AID 157); conditions: S. cerevisiae mec2-1 strain, stronger effect = higher value
Summary of the method: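 Readout is yeast growth inhibition, normalised to vehicle-treated controls, in the mec2-1 strain exposed to compound.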

[3] = NCI Yeast Anticancer Drug Screen. Data for the sgs1 mgt1 strain (AID 161);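 further: 0% = growth of cultures given vehicle only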; conditions: S. cerevisiae sgs1 mgt1 strain, stronger effect = higher value
Summary of the method: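 This yeast growth screen uses a strain with defined DNA-repair lesions; compound-treated growth is compared with vehicle-treated growth.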

[4] = NCI Yeast Anticancer Drug Screen. Data for the cln2 rad14 strain (AID 165);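 further: 0% = growth equal to vehicle treated cultures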; conditions: S. cerevisiae cln2 rad14 strain, stronger effect = higher value
Summary of the method: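 Relative to vehicle controls, growth inhibition of compound-treated cln2 rad14 yeast was recorded.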

[5] = NCI Yeast Anticancer Drug Screen. Data for the bub3 strain (AID 167); conditions: S. cerevisiae bub3 mutant strain, stronger effect = higher value
Summary of the method: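 In this screen, a yeast mutant lacking normal mitotic checkpoint function is challenged with compound. Relative growth versus vehicle gives the inhibition value.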

[6] = NCI Yeast Anticancer Drug Screen. Data for the mlh1 rad18 strain (AID 175); conditions: S. cerevisiae mlh1 rad18 strain growth inhibition, stronger effect = higher value
Summary of the method: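 Test agents were incubated with a yeast strain of defined genotype (DNA damage repair defect). Inhibition of growth was derived by comparison with vehicle-exposed cultures.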

[7] = at 5.0 µM (retest, dose inferred, filed as 0.5)
[8] = at 50.0 µM (retest, dose inferred, filed as 5.0)

Structure (SMILES) | growth inhibition [1, 7] | growth inhibition [1, 8] | growth inhibition ([1]; at 50.0 µM) | growth inhibition [2, 7] | growth inhibition [2, 8] | growth inhibition ([2]; at 50.0 µM) | growth inhibition [3, 7] | growth inhibition [3, 8] | growth inhibition ([3]; at 50.0 µM) | growth inhibition [4, 7] | growth inhibition [4, 8] | growth inhibition ([4]; at 50.0 µM) | growth inhibition [5, 7] | growth inhibition [5, 8] | growth inhibition ([5]; at 50.0 µM) | growth inhibition [6, 7] | growth inhibition [6, 8] | growth inhibition ([6]; at 50.0 µM)
CCCCNCCCNCCCNC(=O)c1csc(-c2csc(CCNC(=O)C(NC(=O)C(C)C(O)C(C)NC(=O)C(NC(=O)c3nc(C(CC(N)=O)NCC(N)C(N)=O)nc(N)c3C)C(OC3OC(CO)C(O)C(O)C3OC3OC(CO)C(O)C(OC(N)=O)C3O)c3cnc[nH]3)C(C)O)n2)n1 (stereo not given) | 97% (active) | 99% (active) | 93% (active) | 98% (active) | 99% (active) | 93.8% (active) | 96% (active) | 98% (active) | 94% (active) | 95% (active) | 94% (active) | 91.9% (active) | 97% (active) | 98% (active) | 93.9% (active) | 98% (active) | 99% (active) | 92.7% (active)
CCCCCCCSCC1C(=O)C23CC1CCC2C12COC(O)C1C(C)(C)C(O)CC2OC3=O (stereo not given) | -19% | 98% (active) | 91.7% (active) | 1% | 99% (active) | 92.2% (active) | -11% | 98% (active) | 92.2% (active) | 9% | 99% (active) | 90% (active) | -4% | 99% (active) | 89% (active) | -29% | 98% (active) | 63.4%
CCCCCN(C(=O)CCl)c1ccccc1 | 2% | 36% | 55.7% | -3% | 14% | 35.2% | -1% | 19% | 53.7% | 3% | 5% | 13.8% | -4% | 6% | 50.5% | -2% | 24% | 67.6%
Cc1ccc(NCCN(C)C)c2c(=O)c3ccc(O)cc3sc12 | 56% | 96% (active) | 98.5% (active) | -3% | 82% (active) | 98.9% (active) | -1% | 88% (active) | 93% (active) | -3% | 85% (active) | 63.5% | -1% | 84% (active) | 98.2% (active) | 5% | 94% (active) | 99.2% (active)
CC1(C)CC[C@]2(C(=O)O)CC[C@]3(C)C(=CC[C@@H]4[C@@]5(C)C[C@H](O)[C@H](O)[C@@](C)(C(=O)O)[C@@H]5CC[C@]43C)[C@@H]2C1 | 100% (active) | 99% (active) | 91.2% (active) | 100% (active) | 100% (active) | 94.1% (active) | 99% (active) | 99% (active) | 92.7% (active) | 99% (active) | 99% (active) | 92% (active) | 99% (active) | 99% (active) | 92% (active) | 100% (active) | 100% (active) | 88.7% (active)
CCOc1ccc(/C=N\NC(=O)c2ccco2)cc1OCC | -6% | 4% | 59.8% | -3% | -2% | 94% (active) | -3% | 11% | 47.7% | -23% | -22% | 67% | -11% | -22% | 92.6% (active) | -2% | -12% | 44.6%
CN1CCCN(C)C1c1cc([N+](=O)[O-])ccc1O | 25% | 95% (active) | 49.5% | 3% | 92% (active) | 98.2% (active) | 7% | 96% (active) | 97.7% (active) | 11% | 93% (active) | 87.3% (active) | -6% | 95% (active) | 96.8% (active) | 7% | 99% (active) | 98.9% (active)
N#CSc1ccc(Nc2ccc(SC#N)cc2)cc1 | 98% (active) | 98% (active) | 98.4% (active) | 99% (active) | 99% (active) | 97.6% (active) | 99% (active) | 99% (active) | 98.4% (active) | 99% (active) | 98% (active) | 97.7% (active) | 98% (active) | 97% (active) | 98.2% (active) | 99% (active) | 94% (active) | 97.8% (active)
O=C(Nc1cccc(C(F)(F)F)c1)C(Cl)=C(Cl)Cl | 12% | 99% (active) | 98.5% (active) | -1% | 98% (active) | 98.8% (active) | 0% | 98% (active) | 98.5% (active) | -8% | 99% (active) | 97.8% (active) | 0% | 98% (active) | 98.5% (active) | -2% | 99% (active) | 98.7% (active)
O=C1CSC(c2c[nH]c3ccccc23)N1c1cccc(Cl)c1 (stereo not given) | 10% | 93% (active) | 85.8% (active) | 8% | 97% (active) | 87.7% (active) | 16% | 87% (active) | 87.3% (active) | 6% | 95% (active) | 87% (active) | 16% | 97% (active) | 88.5% (active) | -5% | 97% (active) | 84.5% (active)
